From publication PMC10668032, “Altered binding affinity of SIX1-Q177R correlates with enhanced WNT5A and WNT pathway effector expression in Wilms tumor”
The full ranking holds about 33,000 sequences; the median of “e-score” is about -0.053, and the highest 2% start at about 0.38. The sample holds the highest values, similar sequences and a random draw of the others, so the mix is not that of the screen.

The sequences below were run against T1, SIX1 homeodomain (reference allele) (human, UniProt Q15475 108-198) (assay: universal protein binding microarray; Universal all-10-mer PBM (8x60K, AMADID 030236), 300 nM GST-tagged protein, Alexa Fluor 488 anti-GST; buffer, salt, pH and temperature not stated (as in Berger); high values mean tight binding). Details: protein: ivt; tags: N-terminal GST; dsDNA, one strand shown.
T1 sequence: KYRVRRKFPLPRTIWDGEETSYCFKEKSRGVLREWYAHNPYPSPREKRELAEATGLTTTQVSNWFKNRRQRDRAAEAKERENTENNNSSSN
Procedure, shortened: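 Binding was expressed as 8-mer E-scores calculated with the Universal PBM Analysis Suite. The GST-tagged homeodomains, made by in vitro transcription/translation, were applied in duplicate at 300 nM final concentration to universal 'all 10-mer' protein binding microarrays (8×60K format).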

Row | Sequence | binding signal [E-score]
1 | AAAATGAT | 0.187 ± 0.101
2 | GCCGATAC | 0.42 ± 0.0113
3 | AATAGTAT | 0.251 ± 0.0966
4 | ATATAGAG | 0.202 ± 0.0348
5 | GCCTATCA | 0.289 ± 0.00848
6 | AGGATATG | 0.421 ± 0.00759
7 | GTCGGATA | 0.407 ± 0.00687
8 | GGATCATA | 0.433 ± 0.0211
9 | ACTGCTAT | 0.177 ± 0.0391
10 | GGGAAACC | 0.162 ± 0.106
11 | AATGATCC | 0.424 ± 0.011
12 | ATAATACG | 0.385 ± 0.0407
13 | TCATCTCA | 0.298 ± 0.0135
14 | GTACACCA | 0.233 ± 0.039
15 | GCCAATAC | 0.16 ± 0.00361
16 | GGTATTAA | 0.366 ± 0.0749
17 | ACACCGCC | 0.321 ± 0.0533
18 | AAAAGTAT | 0.204 ± 0.154
19 | ATAAGTAT | 0.235 ± 0.0716
20 | GATCATCA | 0.34 ± 0.00658
21 | ATCATCGG | 0.365 ± 0.0324
22 | ACGTATTC | 0.234 ± 0.0548
23 | CGGATAAG | 0.187 ± 0.0213
24 | CTATATTA | 0.152 ± 0.0427
25 | CTTAGATC | 0.158 ± 0.00598

Row | Sequence | binding signal [E-score]
26 | ATATATCA | 0.4 ± 0.0452
27 | AGAGTGAT | 0.268 ± 0.0506
28 | ACCATCTA | 0.159 ± 0.0813
29 | ATATCCGC | 0.43 ± 0.0222
30 | ATCAAGCG | 0.228 ± 0.0527
31 | ACACGGCT | 0.2 ± 0.00761
32 | AATCGGGG | 0.181 ± 0.117
33 | GGACACCC | 0.372 ± 0.033
34 | ATCGCAAC | 0.198 ± 0.0486
35 | AATGATAT | 0.44 ± 0.0479
36 | CGGTATTC | 0.319 ± 0.00856
37 | GGTATAAA | 0.286 ± 0.0691
38 | AAGGGTAA | 0.173 ± 0.0225
39 | ATATCGAA | 0.393 ± 0.0367
40 | ATCCCCCC | 0.423 ± 0.0283
41 | GAGATCCA | 0.332 ± 0.0213
42 | GCATCATA | 0.183 ± 0.0507
43 | AGATATTG | 0.311 ± 0.0669
44 | GAACCCGA | 0.19 ± 0.0702
45 | GATCACTA | 0.371 ± 0.0113
46 | CCCACTGA | 0.191 ± 0.0775
47 | ATACACCC | 0.391 ± 0.00614
48 | ATCCTGCC | 0.175 ± 0.00513
49 | AAACGTAT | 0.262 ± 0.0965
50 | CAATGACA | 0.198 ± 0.0712

Row | Sequence | binding signal [E-score]
51 | ATCACCAG | 0.166 ± 0.0324
52 | ATAGATCC | 0.302 ± 0.00993
53 | CGATAGGA | 0.26 ± 0.0286
54 | AAATATCT | 0.157 ± 0.0748
55 | GCGATCAA | 0.18 ± 0.0413
56 | CCGTATCG | 0.457 ± 0.0169
57 | ACCTTATA | 0.17 ± 0.0678
58 | GATATACC | 0.4592 ± 0.00376
59 | ATATCTTC | 0.365 ± 0.0612
60 | GACACCGA | 0.383 ± 0.0167
61 | ATCGTCAT | 0.22 ± 0.00839
62 | GATATAGA | 0.318 ± 0.034
63 | GGGATCCC | 0.415 ± 0.0591
64 | ATATATAA | 0.298 ± 0.0548
65 | AATACTGT | 0.183 ± 0.00786
66 | AACACCTG | 0.267 ± 0.00339
67 | ATCTCCTA | 0.159 ± 0.082
68 | AGATACAC | 0.3801 ± 0.00099
69 | TATGCGGA | 0.284 ± 0.018
70 | CTCAGGTA | 0.16 ± 0.0411
71 | GATACTGC | 0.44524 ± 0.000438
72 | AACTGATA | 0.409 ± 0.0324
73 | CTACTGTA | 0.165 ± 0.0781
74 | TATACTCA | 0.192 ± 0.0629
75 | CAGTGAGA | 0.16 ± 0.032

Row | Sequence | binding signal [E-score]
76 | ATAAGGTA | 0.247 ± 0.0353
77 | CTATCTCC | 0.217 ± 0.0476
78 | AGATTGAT | 0.221 ± 0.0674
79 | CAATACGG | 0.178 ± 0.00369
80 | CATCCGGA | 0.21 ± 0.0635
81 | ATCTCTCA | 0.252 ± 0.0252
82 | ACGTATTG | 0.211 ± 0.0377
83 | TACCCCTA | 0.34 ± 0.00513
84 | AGTGTATA | 0.291 ± 0.0334
85 | GATGATAC | 0.484 ± 0.00743
86 | AGATAAAG | 0.183 ± 0.0397
87 | ATCACACA | 0.266 ± 0.0227
88 | CGGATAGC | 0.382 ± 0.00849
89 | ATCCGATA | 0.466 ± 0.00646
90 | CAATATCC | 0.37 ± 0.00402
91 | CAGATACC | 0.433 ± 0.00544
92 | CCATATTA | 0.265 ± 0.0697
93 | AGGGTGTC | 0.4355 ± 0.00243
94 | AATATCGA | 0.241 ± 0.0403
95 | GCGCGATA | 0.379 ± 0.0395
96 | CGATCAGA | 0.192 ± 0.0121
97 | ATCAGGAT | 0.394 ± 0.00836
98 | GTATTCTA | 0.191 ± 0.00249
99 | ACACCCCT | 0.327 ± 0.0413
100 | GAGATCAC | 0.368 ± 0.00856

Row | Sequence | binding signal [E-score]
101 | CTGTATGA | 0.187 ± 0.0219
102 | GATAGCAA | 0.202 ± 0.0434
103 | AATCCGAC | 0.189 ± 0.00791
104 | GAGATCTC | 0.292 ± 0.0824
105 | ACAGGGTA | 0.267 ± 0.0137
106 | AACACCGC | 0.293 ± 0.041
107 | ATCGGAAT | 0.172 ± 0.0652
108 | CCCTTGGA | 0.213 ± 0.00655
109 | GGGGACAC | 0.161 ± 0.0585
110 | AGCGGATG | 0.154 ± 0.049
111 | GACACCTA | 0.3565 ± 0.0024
112 | CTAGGATA | 0.356 ± 0.00923
113 | TGGCATAA | 0.177 ± 0.0236
114 | CGGATAGA | 0.355 ± 0.012
115 | CGCTATAC | 0.254 ± 0.0251
116 | GGGATATA | 0.433 ± 0.0145
117 | CCCCGCAC | 0.189 ± 0.188
118 | GATACTGA | 0.42285 ± 0.000276
119 | TCCATCAA | 0.168 ± 0.0474
120 | AGGATCCG | 0.308 ± 0.0272
121 | CGTACACC | 0.205 ± 0.0267
122 | GTATAGAC | 0.276 ± 0.00412
123 | ATATGAAT | 0.19 ± 0.0448
124 | GATCGACC | 0.162 ± 0.12
125 | ATAGCCGG | 0.22519 ± 0.00017

Row | Sequence | binding signal [E-score]
126 | GGTTAGAA | 0.153 ± 0.0251
127 | ACGTGATC | 0.302 ± 0.0538
128 | AGCCGGCT | 0.1726 ± 0.000438
129 | CGATCCGC | 0.418 ± 0.0398
130 | GAGTATAA | 0.179 ± 0.136
131 | ATATCTGG | 0.298 ± 0.0486
132 | TACATCCA | 0.156 ± 0.0562
133 | ATCGCTCG | 0.199 ± 0.0182
134 | AAATACCC | 0.2 ± 0.00818
135 | ATACACAT | 0.289 ± 0.00303
136 | ATGAGACG | 0.251 ± 0.0275
137 | TAAACTGA | 0.158 ± 0.0427
138 | AATCCGGT | 0.252 ± 0.0106
139 | GAGGATCC | 0.366 ± 0.0159
140 | TGATATCA | 0.48 ± 0.0111
141 | CCTCATCG | 0.185 ± 0.0079
142 | AAGCCGGA | 0.159 ± 0.0672
143 | CGTATCAA | 0.466 ± 0.026
144 | GGTGTACA | 0.306 ± 0.0258
145 | ATCGTATC | 0.441 ± 0.0183
146 | ATTATAAT | 0.151 ± 0.0936
147 | GCAGGAGA | 0.153 ± 0.0104
148 | AGAGATCT | 0.198 ± 0.0724
149 | GCCTATAA | 0.161 ± 0.0675
150 | ATACCCCA | 0.43 ± 0.00878

Row | Sequence | binding signal [E-score]
151 | GAGGGATA | 0.412 ± 0.00552
152 | ATGATCTC | 0.327 ± 0.0416
153 | ACATTGAT | 0.154 ± 0.01
154 | GATCTTGA | 0.269 ± 0.0237
155 | ATCCCCAA | 0.294 ± 0.0584
156 | CTGATACC | 0.4842 ± 0.00158
157 | CATATATC | 0.341 ± 0.0628
158 | ACCGTATC | 0.449 ± 0.00906
159 | ATCCAACC | 0.173 ± 0.00282
160 | CATCCGTA | 0.168 ± 0.00426
161 | AGTGTATC | 0.43 ± 0.00296
162 | ACCAGTAT | 0.24 ± 0.0167
163 | ATAGGCAG | 0.184 ± 0.025
164 | ATTGATAG | 0.288 ± 0.0226
165 | GGGTGAGA | 0.172 ± 0.0545
166 | ACACCGCT | 0.224 ± 0.00469
167 | AGCTATCA | 0.313 ± 0.116
168 | CACAGATC | 0.277 ± 0.0367
169 | CGATAACC | 0.2329 ± 0.00167
170 | CTATCGGA | 0.289 ± 0.00216
171 | GCTAATCC | 0.208 ± 0.0144
172 | GTTAGATA | 0.248 ± 0.0413
173 | AATCCGAT | 0.3407 ± 0.0025
174 | GATCAGCA | 0.235 ± 0.00865
175 | AGAGATCA | 0.302 ± 0.0481
